Bioassay records deposited in PubChem BioAssay by National Center for Advancing Translational Sciences (NCATS).
Pf Dd2 inh: blocks in vitro growth of P. falciparum Dd2; P. falciparum Dd2 growth, SYBR Green, 72 h; hit rate 4.3% among 120,000; Potency, µM (titrated, usually from 28.9 µM), inactives show top-dose activity, negative = inhibition, hits mostly inhibitors; active means well fitted inhibition curve with a large enough effect;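 further: plate controls were DMSO vehicle for no effect and reference drug for full effect; nearly all actives have a fitted effect of over 65% in size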
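Infected erythrocytes (Dd2, 0.3% parasitemia, 2.5% hematocrit final) are added to compound in RPMI-1640/Albumax II medium, grown 72 h at 37C in low oxygen, then lysed with saponin/Triton-X containing SYBR Green and read by fluorescence.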
* hit, by the source's call; i = inactive; [ ] = another dose, or the depositor's remark. Only a selection was taken, and hits are over-represented in it overall. Potency means the concentration at half of the fitted maximal effect.

SMILES	Pf Dd2 inh
COc1ccc(C2(C(=O)NCCc3ncc(C)n3CC3CC3)CC2)cc1	-32.3%
COc1cccc(Nc2ccc3c(n2)C(C)(C(=O)NCc2ccco2)CN(C)C3)c1 (stereo not drawn)	-15.8%[44.1 µM]
COc1ccc(C(=O)N2CC3(Cc4ccccc4N(C(C)=O)C3)C2)cc1	-19.9%
COCCn1cc(CN2CCN(Cc3ccccc3F)CC2)ccc1=O	22.5%
Cc1cc(C)c(-c2n[nH]c3c2C(c2ccccc2F)N(Cc2ccco2)C3=O)c(O)c1 (stereo not drawn)	3.98µM*
OCC(O)CNc1nccc(C2(c3ccccc3Cl)CCNCC2)n1 (stereo not drawn)	-14.1%
CN1CCC(Nc2ncc(C(C)(C)C(=O)O)c(N3CCOCC3)n2)CC1	-13.9%
COc1ccc(C(=O)NC2CCN(c3cn[nH]c(=O)c3)CC2)cc1OC	8.8%
CCN1CCN(C(=O)Cn2ncc3c4ccccc4n(Cc4c(C)cc(C)cc4C)c3c2=O)CC1	12.6µM*
Cc1ccc(S(=O)(=O)c2cn(Cc3ccc(F)cc3)c3cc(N4CCCC4)c(F)cc3c2=O)cc1	-13.0%
CCN1C(=O)CN(C(=O)COc2ccc(F)cc2)CC12CCOCC2	-20.2%
COc1cccc(C(=O)N2CCC(C(NC(=O)c3cccs3)C(=O)NCC(C)C)CC2)c1 (stereo not drawn)	i
O=C(C1CCC(CNS(=O)(=O)c2cccs2)CC1)N1CCN(c2ccc(Cl)cc2)CC1 (stereo not drawn)	12.6µM*
C=CCn1cc2c3c(cccc31)[C@H](CC(C)C)N[C@H](C(=O)NCc1ccc(OC)cc1)C2	i
Cn1c(CN2CCCCC2)nc2cc(NC(=O)c3ccc(Cl)cc3)ccc21	-13.8%
CCOc1ccc(C(=O)NC2CCN(c3cc(-c4ccc(OC)cc4)[nH]n3)C2)cc1 (stereo not drawn)	i
CC(C)CNC(=O)c1cc(C2CC2)nc2onc(C3CCCNC3)c12 (stereo not drawn)	-23.4%
Cn1ccnc1CN1CCNc2cc(Nc3ccccc3)ncc2C1	i
COC(=O)c1c(-c2ccc(Cl)cc2)noc1N1CCN(c2cccc(C)c2C)CC1	4.47µM*
Cc1cccc(O[C@H]2COCCN(Cc3cnn(C)c3)C2)n1	-12.1%[44.1 µM]
Nc1ncc(-c2ccc(-c3cc(NC4CCCC4)nc4[nH]ccc34)cc2)[nH]1	8.91µM*
N#Cc1ccc(CN2CCC3(CC2)CC(=O)c2ccc(Cl)cc2O3)cc1	11.2µM*
CCCCCCN(CCC(=O)NCCC)C(=O)c1ccoc1	-15.8%
COC(=O)COc1ccc(C(=O)N[C@@H]2CN(C(=O)NC(C)C)CCC[C@H]2O)cc1	9.2%[44.1 µM]
O=C(NC1CC(=O)N(CCCc2ccccc2)C1)c1ccoc1 (stereo not drawn)	-17.0%
SMILES	Pf Dd2 inh
CN1CCC(N[C@H]2C[C@@H](Cc3cc(-c4ccccc4)on3)C2(C)C)CC1	3.98µM*
CN1CCN(c2cc(N3CCCC(CO)(CC4CC4)C3)nc(N)n2)CC1 (stereo not drawn)	-3.1%
COc1ccc(N2C(=O)C3(CCCCC3)C2C(=O)NCCCN2CCCC2=O)cc1 (stereo not drawn)	-11.9%
COc1cc(-c2onc(C)c2C(=O)NCCCc2ccccc2)cc(OC)c1OC	11.2µM*
CCOc1ccc2c(n1)CCN(C(=O)Cc1ccc(F)cc1)C2	-16.8%
CN1CC2(CCN(C(=O)c3cccnc3N(C)C3CCCCC3)CC2)OC1=O	-9.8%
O=C(Cc1c[nH]c2ncc(-c3cccnc3)cc12)NCc1ccccc1	5.62µM*
COc1ccc(CN2C(=O)[C@@H]3C[C@@H](O)CN3C3(CN(Cc4ccncc4)C3)C2=O)cc1	6.2%[44.1 µM]
COc1ccc(CN2C(=O)CO[C@H]3CN(CC4CC4)C[C@H]32)cc1	i
CCC(=O)N1CCc2cc(Br)cc(S(=O)(=O)N3CCCC(C(=O)Nc4ccc(OC)cc4OC)C3)c21 (stereo not drawn)	19.1%
COc1cccc(N2C(=O)NC(=NC3CCCCC3)C23CCCN(CC2CCCCC2)C3)c1 (stereo not drawn)	12.6µM*
Cc1ccc(C(=O)N2CCCC(c3nn(-c4ccccc4)c(=O)[nH]3)C2)cc1 (stereo not drawn)	i
O=C(Nc1ccccc1F)N1CC2CCC(C1)N2Cc1cccc(Cl)c1	8.7%
CCCN(CCC)C(=O)C1CCCN(S(=O)(=O)c2cc(Br)cc3c2N(C(=O)CC)CC3)C1 (stereo not drawn)	-21.2%
COCCNC(=O)c1ccc2c(c1)N(C)C(CC(=O)Nc1ccc(N)nc1)CO2 (stereo not drawn)	-17.1%
O=C(c1cccs1)C1CCCN(Cc2cc3n(n2)CCNC3)C1 (stereo not drawn)	-6.7%
Cc1ccc(S(=O)(=O)NC[C@H]2O[C@@H](CO)[C@@H](O)[C@H]2N2CCN(c3ccccn3)CC2)cc1	-23.1%
COc1cccc(Cn2nnc(C(=O)Nc3cc(C)ccc3C)c2N)c1	-32.2%
O=C(N[C@@H]1CN(Cc2c(F)cccc2Cl)C[C@H]1CO)C1CC1	-8.4%
COC[C@@H]1CN(C(=O)c2cccc(C)c2)C[C@H]1c1nc(C2CC2)no1	-12.2%
COc1ccc(-c2nc3sc(CCNC(=O)Cc4ccc(Cl)cc4)c(C)n3n2)cc1	5.6%
COCCN1C(=O)c2ccccc2C(C(=O)NCCc2ccc(OC)cc2)C12CCCC2 (stereo not drawn)	i
O=C(NCc1ccc(F)cc1)c1ccc2c(c1)N(Cc1ccc(F)cc1Cl)C(=O)CS2	i
Cc1nc2c(-c3ccccc3)c(C)[nH]n2c(=O)c1Cc1ccc(Br)cc1	7.94µM*
COc1ccc(NC(=O)Cn2nc3n(c2=O)CCCCC3)cc1	34.2%
SMILES	Pf Dd2 inh
Cc1ccc(NC(=O)C2CCN(S(=O)(=O)c3cccs3)CC2)cc1	-19.8%
Cc1ccoc1C(=O)N1CCc2c(nc(-c3cccnc3)nc2N(C)C)C1	i
Oc1cccc(-c2cnc3n[nH]c(-c4ccccc4)c3n2)c1	i
CC(=O)Nc1ccc(NC(=O)CN2C(=O)NC(c3ccccc3Cl)C3=C2COC3=O)cc1 (stereo not drawn)	-20.3%
O=C(Nc1ccc(Cl)cc1Cl)c1ccn2cncc2c1	-0.9%[44.1 µM]
O=C(NC1CC1)c1cnn2ncccc12	8.1%[44.1 µM]
Cc1nnc(N2CCC(C(=O)NC(C)C)CC2)c2nn(-c3ccc(Cl)cc3)c(C)c12	26.6%
Cc1ccn2c(Nc3ccc(F)cc3)c(-c3ccc(C)o3)nc2c1	10µM*
COCCN(CCOC)S(=O)(=O)c1ccc(C(=O)Nc2sc3c(c2C(=O)OC)CCN(C)C3)cc1	11.2µM*
COCCNc1ncc(-c2ccc(N3CCOCC3)cc2)c2c1OCC2	23.0%[44.1 µM]
O=C([C@@H]1C[C@H](Oc2ccccc2)CN1C(=O)CC1CCCC1)N1CCCC1	i
COc1ccc(N2C(=O)C3(CCCCC3)C2C(=O)NCCCN2CCCCC2)cc1 (stereo not drawn)	11.2µM*
Cc1c(Cl)cccc1NC(=O)CN(CCc1ccccc1)S(=O)(=O)c1ccccc1	1.3%
CC1=C[C@@H](CN2CCN(C)CC2)[C@H](C(C)C)C[C@H]1Cc1nnc(C)o1	i
c1ccc(-n2cc(CN3CCN(c4nc5ccccc5o4)CC3)nn2)cc1	-13.9%
COc1ccc(-c2c(C)c3cc(OC(=O)N4CCOCC4)ccc3oc2=O)cc1	-17.4%
Cc1cccc(CNC(=O)[C@@H]2COCC(=O)N2Cc2ccc(F)cc2)c1	4.9%
Cc1ccc(-c2cc(C(=O)NCCN3CCN(C)CC3)n(C)c2)cc1	-15.0%
CCOc1ccccc1NC(=O)Cn1c(N2CCC(C)CC2)nc(C)cc1=O	11.2µM*
Cc1cnc(C(=O)N2CCCC(Cc3noc(-c4ccccn4)n3)C2)cn1 (stereo not drawn)	-3.5%
COCCN1C(=O)c2ccccc2C(C(=O)NCc2ccc(F)cc2)C12CCCC2 (stereo not drawn)	-18.9%
